Most compounds without a hit are left out; they make up all but 5.2% or so of the library.
esBAF inh – inhibitors of esBAF chromatin remodeling in mouse ES cells; Bmi1-luciferase knock-in reporter, 24 h; 100% = twice the neutral-well signal; reporter increase, % at 12.5 µM; hit rate 2% among 350,000; in the data active means activation above about 40%; inconclusive means no clear call, values can overlap the other calls;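 further: a rise in the Bmi1 reporter signal indicates esBAF inhibition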
SKN-1 inh – C. elegans SKN-1 inhibition; C. elegans VP596 Pgst-4::GFP/RFP ratio, acrylamide-induced, 24 h; inhibition, % at 21.8 µM; hit rate 0.49% among 360,000; AID 624304;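 active means interference check ratio from 0.5 to 1.5 plus GFP to RFP signal ratio inhibition reaching or exceeding a fixed threshold, cut at about 30% in these data, passing the limit was not always enough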
NR3A LBD binder – modulators (binders) of human NR3A ligand-binding domain | NR3A LBD differential scanning fluorimetry, Tm shift; 0% = protein alone, 100% = glycine-bound protein | Tm shift relative to glycine control, % at 25 µM | hit rate 2.5% among 340,000;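 active means melting temperature shift of at least 10% of the positive control shift, at one fixed dose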
Vif inh – HIV Vif inhibition; HEK293T cells, Vif self-association by quenched fluorescence, imaging, 24 h; inhibition, % at 7.49 µM; hit rate 0.35% among 340,000; in the data active means inhibition above about 50%, passing the limit was not always enough; inconclusive means no clear call, values can overlap the other calls; inactive means below about 31%
SMARCA2 act – activators of SMARCA2 function | MG213 cells, MMTV-luciferase reporter, dexamethasone, overnight | activation, % at 9.1 µM | hit rate 1% among 370,000 | AID 652017; in the data active means activation above about 7.8%
NadD inh – inhibitors of Staphylococcus aureus NadD; purified NadD enzyme, colorimetric absorbance read-out; hit rate 0.78% among 360,000; inhibition, % at 20 µM; in the data active means inhibition above about 26%
Of the large screens only hits and unclear results are named; the others gave an inactive call.

c1ccc(-n2nnnc2NCCc2c[nH]c3ccccc23)cc1	NR3A LBD binder 12
O=[N+]([O-])c1ccc2nc(-c3ccccc3)n(OCc3ccc(Cl)cc3)c2c1	esBAF inh 62
Cc1csc(NC(=O)Cc2ccc(F)cc2)n1	esBAF inh 64
COc1ccc(-c2cc(-c3cccs3)c(C#N)c(SCC(=O)NCc3ccco3)n2)cc1	Vif inh 52 (no result: SMARCA2 act)
O=C(NCC[C@H]1CC[C@@H](NS(=O)(=O)Cc2ccccc2)[C@H](CO)O1)C1CCC1	none (no result: SKN-1 inh, NR3A LBD binder, Vif inh, SMARCA2 act, NadD inh)
O=C(CNC(=O)c1ccc(F)cc1)c1ccc(Cl)cc1	esBAF inh 53.1
O=C(Nc1ccc(Cl)cc1)Nc1ccon1	NR3A LBD binder 14
c1ccc(-c2ccc(-c3nc(-c4ccncc4)no3)cc2)cc1	none (no result: Vif inh)
S=c1[nH]nc(-c2cc(-c3ccccc3)n[nH]2)n1/N=C/c1ccccc1	none
Cc1ccc(-c2nc(NCCCO)c3ccccc3n2)cc1	none
O=C(c1ccccc1)c1cccs1	none (no result: esBAF inh)
Cc1cccc(Nc2ncc3c(n2)CC(c2ccco2)CC3=O)c1 (stereo unspecified)	none
COc1ccc(C(=O)CNc2cccc(F)c2)cc1	esBAF inh 63
Brc1ccc(-c2cn3nc4c(nc3n2)CCCC4)cc1	none (no result: esBAF inh, Vif inh)
COC(=O)c1c(-c2ccc(OC)cc2)sc2ccc(OC)cc12	esBAF inh 46
Cc1ccc(NC(=O)c2ccc(CSc3ccccn3)cc2)cc1	esBAF inh 50
CCCOC(=O)C[N+](C)(C)CCOC1CC2CCC1(C)C2(C)C (stereo unspecified)	Vif inh 63 (no result: esBAF inh)
CC(C)C[C@H]1CNC(=S)N1CC1CCCN1C[C@H](Cc1ccccc1)N1C[C@H](Cc2ccccc2)N(CC2CCCCC2)C1=S (stereo partly specified)	none (no result: NR3A LBD binder)
CCC(CC)C(=O)NCCc1cc2cc(C)c(C)cc2[nH]c1=O	none
COc1cccc(-c2nc(NC3CCCC3)c3ccccc3n2)c1O	none
CC1(OC(=O)CCc2ccccc2)C(=O)C=C2C=C3CCCN3C=C2C1=O (stereo unspecified)	none
Cc1ccc(C(=O)Nc2cc([N+](=O)[O-])ccc2F)s1	NR3A LBD binder 12 (no result: esBAF inh)
COc1ccc(-n2nc(C(=O)NCC(=O)N3CCCC3)c3ccccc3c2=O)cc1Cl	esBAF inh 59.1, Vif inh inconclusive
C[C@H](CO)N1C[C@H](C)[C@@H](CN(C)Cc2ccc(C(F)(F)F)cc2)OCCCC[C@H](C)Oc2ccc(NC(=O)CCC(F)(F)F)cc2C1=O	none (no result: SKN-1 inh, NR3A LBD binder, Vif inh, SMARCA2 act, NadD inh)
COC(=O)c1sccc1NC(=O)c1ccc2c(c1)OCO2	none
COc1ccc(NC(=S)Nc2ccc(N)c([N+](=O)[O-])c2)cc1	esBAF inh 47, NR3A LBD binder 12
CC(=O)c1cccc(OCc2cc(C(=O)N(C)C(C)c3ccccn3)no2)c1 (stereo unspecified)	none
C[C@@H]1CN([C@H](C)CO)C(=O)c2cccc(NS(=O)(=O)c3ccc(F)cc3)c2O[C@H]1CN(C)S(=O)(=O)c1ccccc1	none (no result: SKN-1 inh, NR3A LBD binder, Vif inh, SMARCA2 act, NadD inh)
CCOc1ccc(NC(=O)CN(C)S(=O)(=O)c2cccs2)cc1	esBAF inh 54.0
O=C(NCC[C@@H]1CC[C@@H](NS(=O)(=O)c2cccc(F)c2)[C@H](CO)O1)C1CCCC1	none (no result: SKN-1 inh, NR3A LBD binder, Vif inh, SMARCA2 act, NadD inh)
Cc1nn(-c2ccc(N3CCCCC3)nn2)c(C)c1CCC(=O)Nc1ccc(F)cc1	none
O=C(COc1ccc(Br)cc1CO)Nc1ccccc1	esBAF inh 56
COc1ccc(NC(=O)N(C)C[C@H]2Oc3ccc(NS(=O)(=O)c4ccc(C)cc4)cc3CC(=O)N([C@@H](C)CO)C[C@@H]2C)cc1	none (no result: SKN-1 inh, NR3A LBD binder, Vif inh, SMARCA2 act, NadD inh)
COc1ccc2nc(NC(=O)Nc3ccccc3)sc2c1	NR3A LBD binder 23
Cc1ccc(C(=O)Cn2cnc3ccccc3c2=O)cc1	esBAF inh 56.0
CC1CCN(C(=O)CN(Cc2ccc(Cl)cc2)S(C)(=O)=O)CC1	none
CC(=O)N1C[C@@H]2[C@H](c3ccccc31)[C@H](CO)N2C(=O)CC1CC1	none (no result: SKN-1 inh, NR3A LBD binder, Vif inh, SMARCA2 act, NadD inh)
Cc1ccc(NC(=O)CNc2ccc(Cl)c(Cl)c2)cc1S(=O)(=O)N(C)C	NR3A LBD binder 19
Cc1ccc(C(=O)N=c2sccn2C)cc1S(=O)(=O)N1CCOCC1	esBAF inh 63
CCN(CC)CC(C)CNC(=O)CC(C(=O)N1CCc2ccccc21)n1ccnc1 (stereo unspecified)	Vif inh 123
O=C(NNC(=S)Nc1ccc(F)cc1)c1cccc([N+](=O)[O-])c1	none
O=C(Nc1ccc2c(c1)[C@H]1C[C@@H](CC(=O)N3CCc4ccccc4C3)O[C@H](CO)[C@H]1O2)NC1CCCC1	none (no result: SKN-1 inh, NR3A LBD binder, Vif inh, SMARCA2 act, NadD inh)
CC1CCCCC1N1CN=C(Nc2nc3ccccc3s2)NC1 (stereo unspecified)	SKN-1 inh 56
CO[C@H]1CN(C)C(=O)c2cc(NC(=O)Nc3ccccc3F)ccc2OC[C@@H](C)NC[C@H]1C	none (no result: SKN-1 inh, NR3A LBD binder, Vif inh, SMARCA2 act, NadD inh)
COc1cc2[nH]c(=O)n(CCCC(=O)NC3CCCCC3)c(=O)c2cc1OC	Vif inh 55 (no result: SMARCA2 act)
CCn1cc(Br)c(C(=O)NC(=S)Nc2ccc(C(=O)OC)cc2)n1	NR3A LBD binder 12 (no result: esBAF inh)
O=C(CN1C(=O)/C(=C/c2ccccc2)SC1=S)NNC(=O)c1ccccc1O	NR3A LBD binder 10, NadD inh 37 (no result: esBAF inh)
O=C(c1ccc(COc2ccccc2[N+](=O)[O-])o1)N1CCCCCC1	esBAF inh 55
Oc1cccc(Nc2c3ccccc3nc3ccccc23)c1	SKN-1 inh 36
CCC1(C)CC(C(CC(=O)O)c2ccc(C)cc2)CCO1 (stereo unspecified)	NR3A LBD binder 11.0
COc1ccc(OCc2cc(C(=O)N(C)C3CCOCC3)no2)c2ccccc12	none
c1ccc(-c2noc(-c3cccnc3)n2)cc1	SMARCA2 act 7.9
Cc1ccc(CN=c2c([N+](=O)[O-])nn(-c3ccc4c(c3)OCCO4)n2O)cc1	NR3A LBD binder 13 (no result: esBAF inh)
C[C@H]1CN([C@@H](C)CO)C(=O)c2cc(C#CCN(C)C)cnc2O[C@H]1CN(C)Cc1cccc(C(=O)O)c1	none (no result: SKN-1 inh, NR3A LBD binder, Vif inh, SMARCA2 act, NadD inh)
CCc1nn(CC(=O)N2CCC(C(N)=O)CC2)c(=O)c2cc3occc3n12	none

Screens deposited in PubChem BioAssay by several laboratories.
